Screens deposited in PubChem by National Center for Advancing Translational Sciences (NCATS).
Rows were chosen to be rich in hits. Some 21% of all compounds tested hit in one or more screens of this group.
CHX counter – affects cycloheximide protein synthesis inhibition readout, counter-screen; cell reporter, cycloheximide protein synthesis inhibition counterscreen; actives 12% (n = 300,000); AID 2314; max response, %; in the data active = max response mostly above about 13%, no sharp cut-off; inactive = mostly below about 14%; also: read at 38.3 µM for the half of the compounds with a filed dose; 0% is about no effect
NS1 inh – influenza NS1 inhibition. Potency, µM (highest dose often 46.1 µM), without a hit: at the top dose activity, positive = more growth. actives 0.4% (n = 270,000). AID 2326; also: potency is read from the fitted curve at half-maximal effect; actives are rising curves; nearly all actives have a fitted effect of over 50% in size
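Read-out: OD600 growth recovery of NS1-expressing budding yeast. Cells grown overnight at 30C in -URA glucose medium, washed, resuspended and diluted 1:100 in 2% galactose assay medium, pH 6.0. Same strain lacking NS1 served as positive control.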
SARS PLpro yeast – inhibitors of SARS-CoV papain-like protease in yeast | actives 0.19% (n = 330,000) | S. cerevisiae expressing SARS-CoV PLpro, growth rescue | Potency, µM (doses to about 32.9 µM), for inactives: at the highest dose activity, positive = growth rescue, hits mostly activators; also: potency is read from the fitted curve at half-maximal effect; 0% is about no effect; nearly all actives have a fitted effect of over 55% in size
Pf growth 96h – P. falciparum growth inhibition at 96 hours | actives 6.9% (n = 320,000) | P. falciparum luciferase reporter growth, 96 h | AID 504834 | Potency, µM (top dose mostly 28.7 µM), for inactives: at the top dose activity change, negative = inhibition, usual class: inhibitors; active = well fitted inhibition curve with a large enough effect; inconclusive = small, poorly fitted or top-dose-only effect, or another doubt; inactive = no such curve, though single readings can be large or run the other way; also: potency is read from the fitted curve at half-maximal effect; % is scaled to controls: 0 for no effect and ±100 for the full control effect
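P. falciparum expressing integrated firefly luciferase, in erythrocytes at 2% hematocrit, 0.05% parasitemia, incubated with compounds 96 h at 37 C, 5% CO2. Growth inhibition read as loss of luminescence; two-generation exposure targets delayed-death apicoplast inhibitors.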
Pf growth 48h – inhibits P. falciparum growth in the first generation, 48 h; P. falciparum luciferase growth in erythrocytes, 48 h; AID 504832; actives 5.9% (n = 310,000); Potency, µM (doses to about 28.7 µM), for inactives: at the highest dose activity change, negative = inhibition, hits mostly inhibitors; active = well fitted inhibition curve with a large enough effect; inconclusive = small, poorly fitted or top-dose-only effect, or another doubt; inactive = no such curve, though single readings can be large or run the other way; also: potency is read from the fitted curve at half-maximal effect; % is scaled to controls: 0 for no effect and ±100 for the full control effect
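Firefly luciferase activity from engineered P. falciparum reports growth; inhibitors lower the luminescent signal. Cultures contained 2% hematocrit erythrocytes at 0.1% final parasitemia.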
Shiga toxin inh – inhibitors of Shiga toxin in Vero cells | Vero cells, Shiga toxin protein synthesis inhibition reporter | inhibition, % at 38.7 µM | actives 9.2% (n = 290,000) | AID 2315; in the data active = inhibition mostly above about 28%, no sharp cut-off; inactive = mostly below about 43%; also: 0% is about no effect
Active calls of the source: *. Unless noted, calls follow the shape of the full dose curve.

For CC(C)c1cc(C(C)C)c(S(=O)(=O)Nc2cccc3cccnc23)c(C(C)C)c1 the results were CHX counter 4 and Shiga toxin inh 2.
COc1ccccc1N1CCN(C(c2cc3cc(C)ccc3[nH]c2=O)c2nnnn2C2CCCC2)CC1 (centres undefined) was read as CHX counter -8, NS1 inh -14%, SARS PLpro yeast 2%, Pf growth 96h 12%, Pf growth 48h inconclusive and Shiga toxin inh -6.
Screening Cc1ccc(-n2c(SCC(=O)N3CCN(c4ccccn4)CC3)nnc2N2CCCC2)cc1 returned SARS PLpro yeast -1%, Pf growth 96h 8.3µM* and Pf growth 48h 9.3µM*.
`COC(=O)C1=C(c2ccccc2OCc2ccccc2)C[C@@H]2CC[C@H]1N2C(=O)NCCc1ccc(F)cc1` gave SARS PLpro yeast 4%, Pf growth 96h inconclusive and Pf growth 48h 10µM*.
For COc1ccc(-c2cc(-c3ccccc3)c(C#N)c(S(C)=O)n2)cc1 (centres undefined) the results were CHX counter -2, NS1 inh -6%, SARS PLpro yeast 0%, Pf growth 96h 9% and Shiga toxin inh -15.
`c1ccc(Sc2cnc3ccccc3n2)cc1` gave CHX counter 64*, NS1 inh -9%, Pf growth 96h 42%, Pf growth 48h 117% and Shiga toxin inh 108*.
Screening COc1ccc(CCNC(=O)c2cc3ccccc3oc2=O)cc1 returned CHX counter 29*, NS1 inh -47%, SARS PLpro yeast -7%, Pf growth 96h 0%, Pf growth 48h 13% and Shiga toxin inh 34*.
`C[n+]1c(-c2ccccc2)c2cc(N)ccc2c2ccc(N)cc21` gave CHX counter -7, NS1 inh -56%, SARS PLpro yeast 5%, Pf growth 96h -22%, Pf growth 48h inconclusive and Shiga toxin inh -14.
For CN1C[C@@H](CS(=O)(=O)N(C)C)C[C@@H]2c3cccc4c3c(cn4C)C[C@H]21 the results were NS1 inh 4%.
`Cc1nnc(SCC(=O)c2ccc(Br)cc2)s1` gave CHX counter 19*, NS1 inh 0%, SARS PLpro yeast 0%, Pf growth 96h 10%, Pf growth 48h 2% and Shiga toxin inh 41.
`Fc1cccc2sc(Nc3nnc(-c4ccco4)o3)nc12` gave CHX counter 40*, NS1 inh -68%, SARS PLpro yeast -33%, Pf growth 96h -20%, Pf growth 48h -18% and Shiga toxin inh 171*.
For COC(=O)c1cc2c(ccn2-c2ccc(F)cc2)n1Cc1ccc(OC(C)=O)cc1 the results were CHX counter 59*, NS1 inh inconclusive, SARS PLpro yeast 22%, Pf growth 96h inconclusive, Pf growth 48h inconclusive and Shiga toxin inh 122*.
Screening COc1ccc(-c2cc3ccc(OCC(N)=O)cc3oc2=O)cc1OC returned CHX counter 9, NS1 inh 11%, SARS PLpro yeast 8%, Pf growth 96h 24%, Pf growth 48h 54% and Shiga toxin inh 18.
For CCOc1ccc2nc(N3CCCC(C(=O)N4CCN(CC)CC4)C3)sc2c1 (centres undefined) the results were CHX counter 25*, NS1 inh 2%, SARS PLpro yeast 3%, Pf growth 96h -14% and Shiga toxin inh 38.
`CN(C)S(=O)(=O)c1cccc(NC(=O)c2cc3ccccc3o2)c1` gave CHX counter 57*, NS1 inh 6%, SARS PLpro yeast -12%, Pf growth 48h 64% and Shiga toxin inh 54.
Screening COc1ccc(C(NC(=O)/C=C/c2ccco2)c2ccc(OC)c(OC)c2)cc1 (centres undefined) returned CHX counter 42*, NS1 inh inconclusive, SARS PLpro yeast 14%, Pf growth 96h inconclusive, Pf growth 48h -27% and Shiga toxin inh 85*.
For O=C(NC1CCCCC1)c1ccc(-c2cccc([N+](=O)[O-])c2)o1 the results were CHX counter 56*, NS1 inh -10%, SARS PLpro yeast -13%, Pf growth 96h inconclusive, Pf growth 48h 2% and Shiga toxin inh 74*.
Screening COc1ccc(CNC(=O)c2c(-c3c(F)cccc3Cl)noc2C)cc1 returned CHX counter 2, NS1 inh -7%, SARS PLpro yeast 0%, Pf growth 96h 9%, Pf growth 48h -22% and Shiga toxin inh -3.
Screening Cc1nnc(SCC(=O)N(C2CCCCC2)C2CCS(=O)(=O)C2)n1N (centres undefined) returned SARS PLpro yeast 3%, Pf growth 96h 35% and Pf growth 48h -11%.
O=C(NC(c1ccccc1)c1c(O)ccc2ccccc12)c1ccccc1Cl (centres undefined) was read as CHX counter -5, NS1 inh -15%, SARS PLpro yeast -11%, Pf growth 96h inconclusive, Pf growth 48h inconclusive and Shiga toxin inh -5.
`CC(=O)Nc1cccc(NC(=O)c2ccco2)c1` gave CHX counter -2, NS1 inh 0%, SARS PLpro yeast 0%, Pf growth 96h inconclusive, Pf growth 48h 26% and Shiga toxin inh 14.
Screening CC[C@@]1([C@@H]2O[C@@H]([C@H]3O[C@@](O)(CO)[C@H](C)C[C@@H]3C)C[C@@H]2C)CC[C@H]([C@]2(C)CC[C@]3(C[C@H](O)[C@@H](C)[C@@H]([C@@H](C)[C@@H](OC)C(C)C(=O)O)O3)O2)O1 (some centres undefined) returned CHX counter 6 and Shiga toxin inh 23.
C#CC[N+](C)(C)CCCCCCCC was read as CHX counter 1, NS1 inh 4%, SARS PLpro yeast 2%, Pf growth 96h inconclusive, Pf growth 48h 3.7µM* and Shiga toxin inh -8.
For COC(=O)C1=C(c2ccc(-c3ccccc3)c(F)c2)C[C@@H]2CC[C@H]1N2C(=O)NCc1cc(C)oc1C(F)(F)F the results were SARS PLpro yeast 0%, Pf growth 96h inconclusive and Pf growth 48h 2.3µM*.
COc1ccc(Cn2nnnc2C(c2ccc(F)cc2)N2CCN(C3CCCC3)CC2)cc1 (centres undefined) was read as CHX counter -3, NS1 inh -5%, SARS PLpro yeast -1%, Pf growth 96h 0%, Pf growth 48h inconclusive and Shiga toxin inh -14.
`COC(/C(=N/O)c1ccc(Cl)cc1)c1ccccc1` (centres undefined) gave CHX counter 33*, NS1 inh -38%, SARS PLpro yeast -9%, Pf growth 96h 2.3µM*, Pf growth 48h 2.1µM* and Shiga toxin inh 50*.
Cc1cc(=O)oc2cc(OCC(=O)Nc3ccc(CN4CCOCC4)cc3)c(Cl)cc12 was read as CHX counter 18, NS1 inh -3%, SARS PLpro yeast -1%, Pf growth 96h 18%, Pf growth 48h 5% and Shiga toxin inh -11.
C/C(=N/N1CCN(Cc2ccccc2)CC1)c1ccc(Br)cc1 was read as CHX counter -3, NS1 inh 16%, SARS PLpro yeast 1%, Pf growth 96h 37%, Pf growth 48h -6% and Shiga toxin inh 20.
`CC(=O)c1ccc(NC(=O)CCn2c(=S)oc3ccccc32)cc1` gave CHX counter 1, NS1 inh -11%, SARS PLpro yeast -3%, Pf growth 96h inconclusive, Pf growth 48h 8% and Shiga toxin inh -14.
